# Screening data deposited in PubChem by National Center for Advancing Translational Sciences (NCATS).
# Most compounds without a hit are left out; they make up all but 7.8% or so of the library.
# HCV inhibitor: HCV inhibition | Huh7.5.1 HCVcc-Cre infection, luciferase reporter, 44 h | 3.4% of 340,000 active | AID 651820 | Potency, µM (series often up to 41.8 µM), for the others: top-dose activity change, negative = inhibition, usual class: inhibitors; active = well fitted inhibition curve with a large enough effect; inconclusive = small, poorly fitted or top-dose-only effect, or another doubt; inactive = no such curve, though single readings can be large or run the other way; also: potency is read from the fitted curve at half-maximal effect
#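 Cells seeded at 1,000/well and cultured 4 h, then compounds added followed by HCVcc-Cre virus (~0.5 moi). After 44 h further culture, luciferase substrate was added, plates held 15 min at room temperature, and luminescence read for 15 sec.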
# HCMV antiviral: inhibitors of human cytomegalovirus; activity change, negative = inhibition, % at 57.5 µM; 4.5% of 410,000 active; HFF cells, HCMV-luciferase reporter, 72 h; active compounds read low; AID 1259415; in the data active = activity change below about -60%; inconclusive = no clear call, values can overlap the other calls; inactive = above about -39%
#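 Screen run at 2 compound doses on HFFs infected with reporter HCMV, MOI 1 PFU/cell. Luciferase activity from cell lysates at 72 h post infection gave inhibition relative to buffer-only and Salinomycin wells.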
# Vaccinia Venus: vaccinia inhibition (Venus reporter). Vaccinia virus Venus reporter expression, fluorescence. 0.46% of 330,000 active. Potency, µM (top dose mostly 36.5 µM), without a hit: at the highest dose activity change, negative = inhibition, hits mostly inhibitors; calls by dose curve; tested in A549 cells; also: potency is read from the fitted curve at half-maximal effect; nearly all actives have a fitted effect of over 30% in size
# Lassa entry inh: Lassa virus entry inhibition. Lassa virus pseudotype entry inhibition, cell reporter. Potency, µM (titrated, usually from 37.9 µM), without a hit: at the highest dose activity change, negative = inhibition, most hits filed as inhibitors. 1.2% of 300,000 active; calls by dose curve; tested in HEK293 cells; also: potency is read from the fitted curve at half-maximal effect; nearly all actives have a fitted effect of over 50% in size
# Vaccinia mCherry: inhibitors of vaccinia virus infection (mCherry reporter signal) | Vaccinia virus mCherry reporter infection, fluorescence | Potency, µM (doses to about 36.5 µM), for inactives: top-dose activity change, negative = inhibition, hits mostly inhibitors | 0.63% of 310,000 active | AID 720579; calls by dose curve; tested in A549 cells; also: potency is read from the fitted curve at half-maximal effect; nearly all actives have a fitted effect of over 35% in size
# Marburg entry inh: blocks Marburg virus binding to or entry into cells; Marburg virus pseudotyped entry inhibition, cell reporter; Potency, µM (titrated, usually from 37.8 µM), for inactives: at the highest dose activity change, negative = inhibition, hits mostly inhibitors; 1.8% of 300,000 active; AID 540276; calls by dose curve; tested in HEK293 cells; also: potency is read from the fitted curve at half-maximal effect
# Numbers without * were called inactive; i = inactive; ? = inconclusive; . = no result given; ! = repeats disagree; [ ] = remark or other dose. % is scaled to controls: 0 for no effect and ±100 for the full control effect.
SMILES,HCV inhibitor,HCMV antiviral,Vaccinia Venus,Lassa entry inh,Vaccinia mCherry,Marburg entry inh
Nc1ncnc2occ(-c3ccc(NC(=O)Nc4cc(C(F)(F)F)cc(C(F)(F)F)c4)cc3)c12,.,.,.,20µM*,.,.
C[C@H](O)c1n(C)c(Cl)c[n+]1C,.,.,.,.,.,9%
Fc1ccccc1NC(=S)NCCc1ccccc1,-11%,-19,-13%,12%,-17%,?
CCc1nnc2n1N(C(C)=O)C(c1ccc(C(C)(C)C)cc1)=C(C(C)=O)S2,.,-98*,?,11µM*,?,.
CCOC(=O)c1c(C)n(C)c2ccc(OCC(O)CN3CCN(C)CC3)cc12 (configuration not stated),-9%,42,-10%,.,-4%,-1%
C=CS(=O)(=O)N(Cc1ccccc1Br)[C@H](CO)CC(C)C,1%[8.37 µM],-40,1.4µM*,.,?,.
CCC(C)NC(=O)c1sc2nc(C)c(C(=O)Nc3ccc(C)cc3C)c(-c3ccc(NC(C)=O)cc3)c2c1N (configuration not stated),.,-25,-10%,-11%[46.1 µM],-1%,-14%[46.1 µM]
CCOc1ccc(NC(=O)Nc2ccc3c(c2)nc(C)n3C)cc1,-23%,-27,1%,.,-4%,.
CC(=O)Nc1c(Br)cc2c(c1Br)Cc1cc([N+](=O)[O-])ccc1-2,?,50,-8%,-10%[46.1 µM],?,-19%[46.1 µM]
CN(C(=O)c1oc(=O)c2ccccc2c1-c1ccccc1)c1cccc(Cl)c1,.,-20,-11%,1%[46.1 µM],i,-11%[46.1 µM]
COc1ccccc1CCC(=O)Nc1cccc(S(=O)(=O)N2CCCCCC2)c1,10µM*,9,?,-5%,-19%,-12%
COc1cc(-c2nc(-c3cccc(C(F)(F)F)c3)no2)cc(OC)c1OC,?,-13,-12%,-18%,-12%,?
C=CCOc1c(Br)cc(CNc2ccc(NC(=O)C(C)C)c(OC)c2)cc1OC,10µM*,-98*,.,?,.,?
Cc1cccc(/C(N)=N/OC(=O)N2CCOCC2)c1,?,-74*,?,16µM*,?,23µM*
Cc1ccccc1NC(=O)CCn1cnc2onc(-c3ccc(F)cc3)c2c1=O,.,-39,-20%,?,-4%,.
CCOC(=O)c1cnc2ccc(OC(F)(F)F)cc2c1Nc1ccccc1C(=O)O,.,-6,-8%,-19%[46.1 µM],9%,14%[46.1 µM]
Cc1ccc(CN2CCN(Cc3c(C)nn(C(C)C)c3C)CC2CCO)o1 (configuration not stated),0%,-99*,.,.,.,.
CC1CCCN(c2ncnc3c2cnn3-c2ccc(Cl)cc2)C1 (configuration not stated),-2%,-98*,-5%,.,i,.
CCOc1ccc(C2=C(C(C)=O)Sc3nnc(C)n3N2C(C)=O)cc1,.,-11,?,?,?,.
Cc1ccc(/C(N)=N/OC(=O)N2CCOCC2)cc1,?,-85*,-25%,?,-20%,15µM*
Cc1cccc(N2CCN(Cc3cc(=O)oc4cc(C)ccc34)CC2C)c1 (configuration not stated),.,-66*,-2%,10%[46.1 µM],-4%,10%[46.1 µM]
Cc1ccc(NC(=S)Nc2ccc(C(C)C)cc2)cc1S(=O)(=O)N1CCCCCC1,6.3µM*,-99*,?,?,?,?
c1ccc(C(c2ccccn2)c2ccccn2)cc1,0%,-27,-9%,17%,i,13%
Cc1cc2c(c(=O)o1)[C@H](Cc1ccccc1)C(C#N)=C(N)O2,.,.,.,.,.,19%[46.1 µM]
COC(=O)C1=C(c2cccc(C#N)c2)C[C@@H]2CC[C@H]1N2C(=O)NCc1cc(C)oc1C(F)(F)F,?,-71*,-29%,.,-29%,.
SMILES,HCV inhibitor,HCMV antiviral,Vaccinia Venus,Lassa entry inh,Vaccinia mCherry,Marburg entry inh
COc1ccccc1CCC(=O)OCC(=O)Nc1ccc(C)c(S(=O)(=O)N2CCCCC2)c1,32%,-9,-5%,8%,-15%,-7%
CNC(=O)COc1ccc(Nc2nnc(-c3ccc(C)c(S(=O)(=O)NC(C)(C)C)c3)c3ccccc23)cc1,.,?,-26%,?,-29%,.
CCOC(=O)c1ccccc1NC(=O)c1c(O)c2ccccc2n(CC)c1=O,5%,-29,-21%,7%,.,2%
C=CCN=c1scc(C)n1/N=C/c1ccc(O)c(O)c1,11µM*,-97*,4%,.,0%,.
COc1cc(C2C(C(=O)Nc3ccccc3)=C(C)Nc3nnnn32)cc(OC)c1OC (configuration not stated),.,-106*,-9%,-1%[46.1 µM],-17%,22%[46.1 µM]
CN(C)CCC(c1ccc(Cl)cc1)c1ccccn1 (configuration not stated),?,-16,-19%,-18%,-2%,2.8µM*!
Fc1ccc(NC(=S)NCCc2ccccc2)c(F)c1F,?,-74*,-27%,-21%,-14%,-10%
O=C1Nc2ccccc2/C1=C\c1cccn1-c1ccc(OC(F)(F)F)cc1,0.56µM*,-22,.,0%,.,-29%
COc1ccc(-c2cn3nc(N4CCCC(C(=O)Nc5cc(C)ccc5C)C4)sc3n2)cc1 (configuration not stated),.,0,-16%,38%[46.1 µM],-10%,.
CCN(CC(=O)Nc1ccc(NC(C)=O)cc1)C(=O)/C=C/c1cn(-c2ccccc2)nc1-c1cccs1,?,-28,-28%,?,-7%,-17%
CC(C)(C)c1ccc(C(=O)NC(=S)Nc2ccc(N3CCOCC3)cc2)cc1,3%,-19,-10%,?,-7%,0.79µM*
Cn1cccc1-c1cc(C(=O)N/N=C/c2ccccc2Cl)[nH]n1,-16%,0,.,.,.,.
COc1ccc(OC)c(S(=O)(=O)n2ccnc2C)c1,7%,6,-17%,?,i,3%
COc1cccc(C(c2nnnn2-c2ccc3c(c2)OCCO3)N2CCC(n3c(=O)[nH]c4ccccc43)CC2)c1OC (configuration not stated),.,-97*,-21%,.,-15%,.
OC(C1=CC(=Cc2ccncc2)c2ccccc21)c1ccncc1 (configuration not stated),11µM*,49,-14%,-25%[46.1 µM],-25%,?
O=C(NCCc1ccc(Cl)cc1)c1cnc2sc(N3CCCC3)nn2c1=O,.,39,-27%,-4%[46.1 µM],-22%,.
Cc1cccc2cc(C#N)c(NCCNC(=S)NCCCN3CCOCC3)nc12,11µM*,-26,-21%,-9%,-11%,?
COc1cc(Cn2c3ccc(NC(=O)CCc4ccccc4)cc3c(=O)n2C)ccc1F,.,-19,-30%,.,?,.
